Experiment in all cases: log2 ratio of Biotin-Ahx-Ub-VS probe labelling (fragment/DMSO); higher = less target engagement (more negative = stronger competition), active = hit call of the paper (q ≤ 0.05, log2 ratio ≤ -1)
Holding throughout (conditions): compound concentration: 200 uM; treatment time: 3 h

The target in one test is T1, USP42 (UniProt Q9H9J4).
T1 sequence (whole entry): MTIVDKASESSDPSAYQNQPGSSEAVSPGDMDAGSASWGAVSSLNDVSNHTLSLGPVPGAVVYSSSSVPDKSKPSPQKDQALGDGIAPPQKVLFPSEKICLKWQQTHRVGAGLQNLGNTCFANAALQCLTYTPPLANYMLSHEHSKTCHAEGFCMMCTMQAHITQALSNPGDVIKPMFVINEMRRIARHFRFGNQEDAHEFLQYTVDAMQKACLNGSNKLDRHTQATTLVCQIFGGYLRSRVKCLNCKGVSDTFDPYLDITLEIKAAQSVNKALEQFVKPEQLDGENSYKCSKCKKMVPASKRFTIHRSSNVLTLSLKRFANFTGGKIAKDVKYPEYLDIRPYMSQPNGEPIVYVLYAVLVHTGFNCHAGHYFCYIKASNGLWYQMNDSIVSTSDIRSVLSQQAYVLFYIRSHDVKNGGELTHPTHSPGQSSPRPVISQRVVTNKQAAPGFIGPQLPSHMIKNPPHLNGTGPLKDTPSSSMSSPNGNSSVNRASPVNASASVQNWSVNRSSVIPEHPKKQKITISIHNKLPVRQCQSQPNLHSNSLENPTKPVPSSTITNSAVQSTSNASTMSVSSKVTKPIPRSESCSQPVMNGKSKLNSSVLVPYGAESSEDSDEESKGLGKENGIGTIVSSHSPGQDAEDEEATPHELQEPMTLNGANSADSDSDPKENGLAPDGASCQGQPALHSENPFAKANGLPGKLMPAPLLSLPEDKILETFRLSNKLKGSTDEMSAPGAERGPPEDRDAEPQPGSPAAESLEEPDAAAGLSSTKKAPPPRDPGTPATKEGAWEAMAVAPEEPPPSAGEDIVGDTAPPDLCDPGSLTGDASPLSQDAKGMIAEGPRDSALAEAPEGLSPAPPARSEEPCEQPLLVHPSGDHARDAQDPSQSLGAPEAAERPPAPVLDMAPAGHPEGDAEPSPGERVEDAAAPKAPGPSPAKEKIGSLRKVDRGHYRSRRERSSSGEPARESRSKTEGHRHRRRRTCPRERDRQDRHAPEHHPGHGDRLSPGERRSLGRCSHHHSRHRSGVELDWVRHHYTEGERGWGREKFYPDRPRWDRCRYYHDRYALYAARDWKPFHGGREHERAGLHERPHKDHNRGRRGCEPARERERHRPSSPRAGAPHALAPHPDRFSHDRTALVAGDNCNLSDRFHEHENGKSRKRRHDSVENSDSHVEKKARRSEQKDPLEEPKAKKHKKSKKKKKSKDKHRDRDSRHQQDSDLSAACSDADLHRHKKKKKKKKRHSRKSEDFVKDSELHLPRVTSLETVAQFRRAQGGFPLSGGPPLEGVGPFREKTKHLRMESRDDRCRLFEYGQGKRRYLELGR
An outline of the steps:
(§1)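 Labelled DUBs from HEK293T lysate were NeutrAvidin-enriched, digested with LysC and trypsin, and run by diaPASEF LC-MS/MS. Before that, each 495 µg sample in Tris/CHAPS/IGEPAL buffer with protease inhibitors was treated in triplicate with fragment at 200 µM or vehicle for 3 h, then with Biotin-Ahx-Ub-VS at 0.5 µM final for 1 h. Values are average log2 ratios of fragment over vehicle by unpaired t-test, based on global-median-normalised Spectronaut label-free quantities from proteins with ≥2 unique peptides.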

In a further test the target is USP46 (UniProt P62068). The essentials:
as §1

Another test concerns the target T2, USP47 (UniProt Q96K76).
T2 sequence (whole entry): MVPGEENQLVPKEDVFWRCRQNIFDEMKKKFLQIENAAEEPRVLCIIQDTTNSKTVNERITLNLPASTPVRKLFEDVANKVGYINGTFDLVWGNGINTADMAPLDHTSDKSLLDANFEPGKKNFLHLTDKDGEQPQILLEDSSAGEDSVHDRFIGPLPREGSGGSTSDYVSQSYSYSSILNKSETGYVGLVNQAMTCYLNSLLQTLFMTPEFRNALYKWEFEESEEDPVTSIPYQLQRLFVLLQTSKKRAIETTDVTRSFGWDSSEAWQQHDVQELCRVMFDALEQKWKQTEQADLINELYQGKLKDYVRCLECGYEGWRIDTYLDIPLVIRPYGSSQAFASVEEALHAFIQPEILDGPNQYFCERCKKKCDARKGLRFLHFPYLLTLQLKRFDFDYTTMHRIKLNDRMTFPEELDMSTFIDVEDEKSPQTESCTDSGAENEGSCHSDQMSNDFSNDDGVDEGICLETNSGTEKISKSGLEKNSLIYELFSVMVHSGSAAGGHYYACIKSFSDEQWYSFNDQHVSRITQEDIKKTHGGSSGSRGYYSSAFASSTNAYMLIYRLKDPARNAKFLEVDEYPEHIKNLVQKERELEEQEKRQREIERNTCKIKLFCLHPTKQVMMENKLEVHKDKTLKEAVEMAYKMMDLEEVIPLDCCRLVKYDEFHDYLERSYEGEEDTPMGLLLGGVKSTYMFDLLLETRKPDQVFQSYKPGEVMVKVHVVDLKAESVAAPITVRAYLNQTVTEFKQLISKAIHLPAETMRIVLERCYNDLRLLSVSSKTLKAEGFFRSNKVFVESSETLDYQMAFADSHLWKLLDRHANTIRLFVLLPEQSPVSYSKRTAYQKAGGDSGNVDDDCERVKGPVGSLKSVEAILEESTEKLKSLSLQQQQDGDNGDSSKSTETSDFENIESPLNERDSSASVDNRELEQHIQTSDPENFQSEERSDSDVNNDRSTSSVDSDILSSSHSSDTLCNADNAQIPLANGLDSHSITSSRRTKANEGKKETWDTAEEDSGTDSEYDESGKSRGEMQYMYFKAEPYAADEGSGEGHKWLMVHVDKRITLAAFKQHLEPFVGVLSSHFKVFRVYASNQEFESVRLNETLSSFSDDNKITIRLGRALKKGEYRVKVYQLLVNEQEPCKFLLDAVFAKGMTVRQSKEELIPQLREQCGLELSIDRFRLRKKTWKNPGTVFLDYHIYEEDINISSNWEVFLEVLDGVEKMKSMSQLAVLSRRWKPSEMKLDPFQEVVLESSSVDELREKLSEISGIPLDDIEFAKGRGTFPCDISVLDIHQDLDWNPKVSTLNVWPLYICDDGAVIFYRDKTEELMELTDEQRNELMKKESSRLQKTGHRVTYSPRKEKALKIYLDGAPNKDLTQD
The essentials: as §1

In the next test the target is T3, USP48 (UniProt Q86UV5).
T3 sequence (whole entry): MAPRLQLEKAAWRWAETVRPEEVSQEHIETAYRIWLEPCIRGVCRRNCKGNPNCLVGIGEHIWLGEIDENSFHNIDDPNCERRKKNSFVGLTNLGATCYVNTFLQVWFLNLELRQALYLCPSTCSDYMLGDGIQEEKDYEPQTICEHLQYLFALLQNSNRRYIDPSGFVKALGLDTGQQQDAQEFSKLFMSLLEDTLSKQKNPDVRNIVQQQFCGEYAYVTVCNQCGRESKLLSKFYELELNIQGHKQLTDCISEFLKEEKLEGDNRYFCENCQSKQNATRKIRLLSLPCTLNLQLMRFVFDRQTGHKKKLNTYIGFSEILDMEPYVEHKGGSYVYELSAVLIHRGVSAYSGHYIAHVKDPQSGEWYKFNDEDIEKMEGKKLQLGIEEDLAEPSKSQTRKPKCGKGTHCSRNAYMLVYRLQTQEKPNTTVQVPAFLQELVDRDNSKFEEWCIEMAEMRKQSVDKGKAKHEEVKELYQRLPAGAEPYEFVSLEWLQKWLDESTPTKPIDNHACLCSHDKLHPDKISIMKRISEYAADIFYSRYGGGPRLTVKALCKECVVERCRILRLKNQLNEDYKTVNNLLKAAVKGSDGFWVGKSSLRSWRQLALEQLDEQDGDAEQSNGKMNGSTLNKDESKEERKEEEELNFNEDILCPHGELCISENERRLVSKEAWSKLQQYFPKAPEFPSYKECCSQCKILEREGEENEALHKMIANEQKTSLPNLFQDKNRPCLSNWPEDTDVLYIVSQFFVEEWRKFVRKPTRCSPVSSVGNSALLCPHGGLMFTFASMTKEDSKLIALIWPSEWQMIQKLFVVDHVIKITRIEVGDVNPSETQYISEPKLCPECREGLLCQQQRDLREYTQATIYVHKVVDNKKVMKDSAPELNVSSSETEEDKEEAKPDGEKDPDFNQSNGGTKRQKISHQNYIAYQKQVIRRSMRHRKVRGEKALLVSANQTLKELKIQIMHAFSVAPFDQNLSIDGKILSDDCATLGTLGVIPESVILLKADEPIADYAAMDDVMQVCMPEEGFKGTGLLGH
An outline of the steps:
as §1

In the next test the target is T4, USP5 (UniProt P45974).
T4 sequence (whole entry): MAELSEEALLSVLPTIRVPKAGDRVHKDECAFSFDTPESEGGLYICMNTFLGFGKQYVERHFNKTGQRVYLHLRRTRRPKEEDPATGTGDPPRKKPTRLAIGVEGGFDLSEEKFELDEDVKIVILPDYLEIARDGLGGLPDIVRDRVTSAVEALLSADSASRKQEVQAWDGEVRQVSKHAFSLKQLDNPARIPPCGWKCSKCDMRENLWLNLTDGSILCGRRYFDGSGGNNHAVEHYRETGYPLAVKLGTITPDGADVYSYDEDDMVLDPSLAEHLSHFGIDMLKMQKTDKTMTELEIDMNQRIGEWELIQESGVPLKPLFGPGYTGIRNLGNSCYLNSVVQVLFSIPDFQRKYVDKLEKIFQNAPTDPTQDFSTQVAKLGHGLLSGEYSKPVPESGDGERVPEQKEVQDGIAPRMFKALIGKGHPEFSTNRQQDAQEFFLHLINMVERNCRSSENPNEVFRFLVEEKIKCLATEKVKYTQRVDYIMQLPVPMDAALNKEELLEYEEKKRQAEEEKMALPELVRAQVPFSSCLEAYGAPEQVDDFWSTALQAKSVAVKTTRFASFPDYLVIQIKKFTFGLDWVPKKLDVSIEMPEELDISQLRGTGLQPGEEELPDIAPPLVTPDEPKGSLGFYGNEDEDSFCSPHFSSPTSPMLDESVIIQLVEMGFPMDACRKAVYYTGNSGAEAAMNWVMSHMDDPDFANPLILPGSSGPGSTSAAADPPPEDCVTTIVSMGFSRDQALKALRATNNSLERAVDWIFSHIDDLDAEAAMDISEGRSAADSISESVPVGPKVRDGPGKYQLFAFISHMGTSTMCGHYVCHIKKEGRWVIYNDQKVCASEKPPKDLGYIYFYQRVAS
An outline of the steps: as §1

A further test addresses USP54 (UniProt Q70EL1). The essentials: as §1
For another test, the target named is USP7 (UniProt Q93009). An outline of the steps: as §1
In a further test the target is T5, USP8 (UniProt P40818).
T5 sequence (whole entry): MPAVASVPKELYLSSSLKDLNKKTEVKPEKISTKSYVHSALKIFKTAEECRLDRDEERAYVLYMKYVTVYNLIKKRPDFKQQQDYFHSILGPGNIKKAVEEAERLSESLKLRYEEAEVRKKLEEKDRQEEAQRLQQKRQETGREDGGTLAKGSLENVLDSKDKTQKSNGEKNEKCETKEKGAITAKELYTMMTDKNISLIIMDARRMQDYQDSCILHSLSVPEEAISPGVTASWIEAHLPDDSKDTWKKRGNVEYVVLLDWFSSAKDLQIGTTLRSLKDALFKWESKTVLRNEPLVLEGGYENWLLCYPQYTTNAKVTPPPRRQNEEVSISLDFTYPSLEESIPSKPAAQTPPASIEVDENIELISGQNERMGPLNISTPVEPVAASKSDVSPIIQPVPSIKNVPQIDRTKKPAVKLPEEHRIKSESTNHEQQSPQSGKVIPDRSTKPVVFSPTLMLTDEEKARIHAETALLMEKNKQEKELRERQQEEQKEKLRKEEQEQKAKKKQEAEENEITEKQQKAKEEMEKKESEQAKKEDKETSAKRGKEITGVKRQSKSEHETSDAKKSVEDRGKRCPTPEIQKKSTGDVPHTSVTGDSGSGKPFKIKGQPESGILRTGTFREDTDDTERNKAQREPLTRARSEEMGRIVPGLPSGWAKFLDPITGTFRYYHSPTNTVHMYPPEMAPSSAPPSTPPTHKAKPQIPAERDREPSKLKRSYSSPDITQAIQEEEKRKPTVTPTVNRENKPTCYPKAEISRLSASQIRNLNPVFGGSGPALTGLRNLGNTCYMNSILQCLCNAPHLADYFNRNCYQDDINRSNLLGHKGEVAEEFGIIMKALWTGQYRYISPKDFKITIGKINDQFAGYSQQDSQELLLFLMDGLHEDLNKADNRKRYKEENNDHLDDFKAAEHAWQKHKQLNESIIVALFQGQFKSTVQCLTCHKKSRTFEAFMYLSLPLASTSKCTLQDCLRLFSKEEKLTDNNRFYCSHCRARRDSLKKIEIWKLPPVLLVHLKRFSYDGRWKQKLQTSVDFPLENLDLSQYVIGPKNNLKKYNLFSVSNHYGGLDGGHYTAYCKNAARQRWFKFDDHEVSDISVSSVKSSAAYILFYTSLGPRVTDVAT
The essentials:
as §1

Another test concerns the target USP9X (UniProt Q93008). The essentials: as §1
For another test, the target named is UniProt O00487. The essentials: as §1
UniProt O00487, sequence (O00487 whole entry): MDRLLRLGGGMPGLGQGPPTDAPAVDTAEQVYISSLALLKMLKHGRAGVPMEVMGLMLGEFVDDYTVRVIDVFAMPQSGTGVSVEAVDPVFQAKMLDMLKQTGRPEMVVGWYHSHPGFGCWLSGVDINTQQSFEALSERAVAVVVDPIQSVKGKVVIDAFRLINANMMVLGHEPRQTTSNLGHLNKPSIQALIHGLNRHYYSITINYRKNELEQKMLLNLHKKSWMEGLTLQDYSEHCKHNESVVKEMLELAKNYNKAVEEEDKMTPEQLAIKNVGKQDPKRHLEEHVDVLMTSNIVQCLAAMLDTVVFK

Values without a mark were called inactive.

USP46, sequence (P62068 whole entry): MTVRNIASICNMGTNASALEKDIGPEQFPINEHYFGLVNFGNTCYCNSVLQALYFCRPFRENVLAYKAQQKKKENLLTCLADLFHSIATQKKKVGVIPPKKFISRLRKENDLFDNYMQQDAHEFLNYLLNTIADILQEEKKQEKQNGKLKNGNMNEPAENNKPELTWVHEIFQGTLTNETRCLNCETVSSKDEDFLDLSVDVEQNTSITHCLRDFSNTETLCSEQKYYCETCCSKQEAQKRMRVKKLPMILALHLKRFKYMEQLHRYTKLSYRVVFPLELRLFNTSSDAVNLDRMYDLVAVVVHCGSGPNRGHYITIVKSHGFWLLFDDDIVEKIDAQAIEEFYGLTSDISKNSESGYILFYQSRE
USP54, sequence (Q70EL1 whole entry): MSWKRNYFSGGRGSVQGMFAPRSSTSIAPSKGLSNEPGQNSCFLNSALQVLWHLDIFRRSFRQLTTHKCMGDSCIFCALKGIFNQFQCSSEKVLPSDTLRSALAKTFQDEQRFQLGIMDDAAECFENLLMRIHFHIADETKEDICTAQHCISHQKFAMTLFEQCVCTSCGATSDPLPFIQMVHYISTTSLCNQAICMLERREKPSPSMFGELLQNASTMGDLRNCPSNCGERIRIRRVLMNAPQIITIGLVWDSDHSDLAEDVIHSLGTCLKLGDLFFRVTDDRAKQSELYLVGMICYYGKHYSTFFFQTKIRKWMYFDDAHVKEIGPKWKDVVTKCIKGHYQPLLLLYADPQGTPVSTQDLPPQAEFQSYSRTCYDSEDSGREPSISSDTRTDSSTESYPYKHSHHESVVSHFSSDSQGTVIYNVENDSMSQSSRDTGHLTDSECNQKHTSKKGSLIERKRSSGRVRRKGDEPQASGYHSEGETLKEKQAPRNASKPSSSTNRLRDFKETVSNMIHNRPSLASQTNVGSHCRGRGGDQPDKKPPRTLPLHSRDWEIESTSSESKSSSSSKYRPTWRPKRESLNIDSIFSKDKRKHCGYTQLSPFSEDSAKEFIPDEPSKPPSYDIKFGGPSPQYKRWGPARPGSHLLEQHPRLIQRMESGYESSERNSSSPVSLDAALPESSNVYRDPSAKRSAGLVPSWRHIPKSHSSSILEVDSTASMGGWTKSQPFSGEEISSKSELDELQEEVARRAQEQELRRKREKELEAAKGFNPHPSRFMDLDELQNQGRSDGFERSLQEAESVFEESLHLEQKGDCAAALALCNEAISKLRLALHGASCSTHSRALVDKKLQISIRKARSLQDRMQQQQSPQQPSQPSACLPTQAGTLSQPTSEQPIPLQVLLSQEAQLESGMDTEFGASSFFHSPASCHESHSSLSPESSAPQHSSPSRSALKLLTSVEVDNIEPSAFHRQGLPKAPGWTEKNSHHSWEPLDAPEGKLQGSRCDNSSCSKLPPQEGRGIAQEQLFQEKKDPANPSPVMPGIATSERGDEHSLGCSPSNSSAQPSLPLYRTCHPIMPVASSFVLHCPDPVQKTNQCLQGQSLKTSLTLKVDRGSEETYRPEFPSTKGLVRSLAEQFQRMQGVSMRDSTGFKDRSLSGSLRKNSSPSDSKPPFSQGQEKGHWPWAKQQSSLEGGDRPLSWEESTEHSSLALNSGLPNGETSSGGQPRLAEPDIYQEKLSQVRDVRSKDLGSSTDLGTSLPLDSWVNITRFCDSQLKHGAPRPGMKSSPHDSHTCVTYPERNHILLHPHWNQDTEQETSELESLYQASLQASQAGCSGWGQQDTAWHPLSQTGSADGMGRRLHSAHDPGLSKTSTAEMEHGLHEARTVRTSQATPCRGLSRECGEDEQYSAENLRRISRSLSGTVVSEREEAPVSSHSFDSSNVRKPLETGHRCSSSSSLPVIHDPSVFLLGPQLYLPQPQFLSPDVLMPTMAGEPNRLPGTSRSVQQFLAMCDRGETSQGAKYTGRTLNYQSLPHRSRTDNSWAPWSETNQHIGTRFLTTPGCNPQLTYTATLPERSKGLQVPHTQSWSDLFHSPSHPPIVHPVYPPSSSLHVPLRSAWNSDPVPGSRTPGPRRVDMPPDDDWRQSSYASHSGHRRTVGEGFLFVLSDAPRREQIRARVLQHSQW
USP9X, sequence (Q93008 whole entry): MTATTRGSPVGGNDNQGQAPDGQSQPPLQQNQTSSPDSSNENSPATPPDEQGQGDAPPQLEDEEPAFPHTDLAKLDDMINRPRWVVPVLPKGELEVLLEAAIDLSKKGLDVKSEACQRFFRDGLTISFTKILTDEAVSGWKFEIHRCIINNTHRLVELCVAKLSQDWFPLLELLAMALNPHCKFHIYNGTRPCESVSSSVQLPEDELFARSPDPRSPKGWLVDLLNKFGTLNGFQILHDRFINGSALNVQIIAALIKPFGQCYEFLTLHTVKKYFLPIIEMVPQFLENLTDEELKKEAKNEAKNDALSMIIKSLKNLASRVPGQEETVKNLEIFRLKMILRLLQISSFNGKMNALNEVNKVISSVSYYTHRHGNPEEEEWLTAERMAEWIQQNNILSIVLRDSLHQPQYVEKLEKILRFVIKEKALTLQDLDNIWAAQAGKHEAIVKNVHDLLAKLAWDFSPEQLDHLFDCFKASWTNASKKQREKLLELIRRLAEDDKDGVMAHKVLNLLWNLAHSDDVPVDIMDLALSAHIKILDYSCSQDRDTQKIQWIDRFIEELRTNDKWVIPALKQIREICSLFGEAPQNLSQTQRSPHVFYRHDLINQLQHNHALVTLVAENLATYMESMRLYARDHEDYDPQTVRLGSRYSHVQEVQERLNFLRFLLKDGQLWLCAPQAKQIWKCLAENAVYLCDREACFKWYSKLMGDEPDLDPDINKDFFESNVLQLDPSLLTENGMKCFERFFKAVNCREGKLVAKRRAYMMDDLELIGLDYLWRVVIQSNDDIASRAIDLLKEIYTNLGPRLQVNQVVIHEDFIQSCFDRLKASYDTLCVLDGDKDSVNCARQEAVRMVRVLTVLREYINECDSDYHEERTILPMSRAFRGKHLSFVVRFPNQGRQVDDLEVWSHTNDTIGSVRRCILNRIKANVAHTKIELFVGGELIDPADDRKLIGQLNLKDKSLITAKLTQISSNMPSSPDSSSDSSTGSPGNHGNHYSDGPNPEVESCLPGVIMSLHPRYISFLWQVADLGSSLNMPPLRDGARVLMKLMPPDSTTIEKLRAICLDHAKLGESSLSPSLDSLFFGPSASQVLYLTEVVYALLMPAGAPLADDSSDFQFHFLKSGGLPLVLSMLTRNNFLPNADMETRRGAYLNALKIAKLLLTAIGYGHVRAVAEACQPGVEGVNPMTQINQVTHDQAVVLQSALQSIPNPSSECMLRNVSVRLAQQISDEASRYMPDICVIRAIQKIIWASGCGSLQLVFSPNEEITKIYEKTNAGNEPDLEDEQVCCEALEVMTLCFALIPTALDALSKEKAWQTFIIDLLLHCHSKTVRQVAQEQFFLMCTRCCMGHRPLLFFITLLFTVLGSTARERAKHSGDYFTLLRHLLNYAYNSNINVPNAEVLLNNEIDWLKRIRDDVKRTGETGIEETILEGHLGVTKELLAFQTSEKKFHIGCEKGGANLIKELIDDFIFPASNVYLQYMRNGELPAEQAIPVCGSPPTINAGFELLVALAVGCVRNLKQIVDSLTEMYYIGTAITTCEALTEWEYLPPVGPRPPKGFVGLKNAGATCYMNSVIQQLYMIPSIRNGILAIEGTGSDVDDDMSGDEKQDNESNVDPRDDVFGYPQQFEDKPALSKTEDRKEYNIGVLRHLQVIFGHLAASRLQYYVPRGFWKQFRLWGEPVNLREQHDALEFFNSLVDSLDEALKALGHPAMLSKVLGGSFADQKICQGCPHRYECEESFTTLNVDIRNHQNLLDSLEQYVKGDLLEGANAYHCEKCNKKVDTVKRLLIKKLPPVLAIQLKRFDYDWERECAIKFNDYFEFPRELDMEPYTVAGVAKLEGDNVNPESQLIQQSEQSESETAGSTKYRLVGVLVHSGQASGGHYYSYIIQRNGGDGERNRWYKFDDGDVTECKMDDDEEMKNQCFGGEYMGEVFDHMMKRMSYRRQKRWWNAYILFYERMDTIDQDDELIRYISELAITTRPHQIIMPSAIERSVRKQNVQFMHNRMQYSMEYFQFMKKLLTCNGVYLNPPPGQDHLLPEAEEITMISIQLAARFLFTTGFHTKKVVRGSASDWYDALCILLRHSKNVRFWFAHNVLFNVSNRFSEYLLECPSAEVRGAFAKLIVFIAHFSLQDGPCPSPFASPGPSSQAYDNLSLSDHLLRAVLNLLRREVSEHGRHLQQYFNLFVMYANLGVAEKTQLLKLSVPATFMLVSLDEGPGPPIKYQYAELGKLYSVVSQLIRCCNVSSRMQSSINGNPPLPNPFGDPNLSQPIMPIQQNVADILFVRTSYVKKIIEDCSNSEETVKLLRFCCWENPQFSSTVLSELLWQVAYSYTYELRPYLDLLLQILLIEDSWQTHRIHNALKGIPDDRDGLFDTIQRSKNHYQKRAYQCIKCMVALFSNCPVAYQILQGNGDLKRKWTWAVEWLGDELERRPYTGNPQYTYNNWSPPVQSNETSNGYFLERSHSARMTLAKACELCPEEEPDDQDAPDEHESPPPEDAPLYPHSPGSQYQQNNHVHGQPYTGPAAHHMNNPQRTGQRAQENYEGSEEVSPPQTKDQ

As to `O=C(CCl)N1CCOC(c2cccc(F)c2)C1` (stereo not given), the “log2 ratio of Biotin-Ahx-Ub-VS probe labelling” value (“log2 ratio” for short) was -0.424 with USP42; -0.374 with USP46; -0.467 in the test with USP47; -1.36 (active) in the test with USP48; 0.362 in the test with USP5; 0.45 with USP54. The “log2 ratio” value with USP7 is -0.705; with USP8, -0.461; in the test with USP9X, -0.504; with UniProt O00487, 0.15.
`O=C(CCl)N1CCOCC1C1CC1` (stereo not given): the “log2 ratio” value with USP42 is -0.112; with USP46, 0.00778; in the test with USP47 it was -0.0311; with USP48 it was 0.0155; in the test with USP5, 0.147; with USP54 it was 0.967. For the same compound, the “log2 ratio” value was -0.145 in the test with USP7, -0.168 with USP8, -0.18 in the test with USP9X and -0.226 in the test with UniProt O00487.

Source of the values: the supplement of paper PMC11732987, “Enantioselective OTUD7B fragment discovery through chemoproteomics screening and high-throughput optimisation” (Communications Chemistry, 2025).
